This passage reports inhibition results from PubChem BioAssay AID777 (Sanford-Burnham Center for Chemical Genomics, 2007).

Out of some 96,000 compounds screened, about 19,000 (20%) were called active.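 Rule for the calls: active = blocking of liver enzyme CYP2C9 beyond about 50% at 5 µM (limit read from the data); inactive = the rest.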 The list is a sample of the results.

The term inhibition denotes the drop in the measured response relative to a control, in per cent.

Chain of Cytochrome P450 2C9 (Homo sapiens) (P11712 whole entry, looked up): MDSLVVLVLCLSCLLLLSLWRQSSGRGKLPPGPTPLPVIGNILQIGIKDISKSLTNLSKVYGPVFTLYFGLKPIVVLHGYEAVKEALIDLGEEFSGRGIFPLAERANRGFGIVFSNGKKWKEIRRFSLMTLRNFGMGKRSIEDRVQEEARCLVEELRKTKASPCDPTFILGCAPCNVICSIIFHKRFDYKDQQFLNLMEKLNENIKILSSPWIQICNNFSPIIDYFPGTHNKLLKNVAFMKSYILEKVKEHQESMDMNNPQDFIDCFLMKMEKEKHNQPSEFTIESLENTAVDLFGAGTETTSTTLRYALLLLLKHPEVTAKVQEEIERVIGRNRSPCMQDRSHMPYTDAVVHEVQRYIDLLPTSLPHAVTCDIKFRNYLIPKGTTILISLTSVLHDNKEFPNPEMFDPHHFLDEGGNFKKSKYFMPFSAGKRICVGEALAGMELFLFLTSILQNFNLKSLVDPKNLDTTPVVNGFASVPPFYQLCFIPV

The test concerns the target Cytochrome P450 2C9 (Homo sapiens) (UniProt P11712). Description: blockers of cytochrome P450 2C9 activity – biochemical, luminescence, ADME assay, primary screen (AID 777). Particulars: CYP2C9 Supersomes, luciferin-H conversion, at 5 µM, hits give high values.
With `O=C(CCn1c(=S)[nH]c2ccccc2c1=O)NCCCN1CCCC1=O`, the inhibition was -4.6% (inactive). On to `CCOc1ccc(-c2nnn(CC(=O)N3CCN(c4ccc(F)cc4)CC3)n2)cc1OCC`, for which the inhibition was -6.1% (inactive). For `N#Cc1ccsc1NC(=O)CN1CCCCC1`, the inhibition is -15.3% (inactive). To `CCCCCN(C(=O)NC(=O)Nc1ccccc1C)S(C)(=O)=O` belongs 32.9% (inactive); to `COCCn1c(-c2ccc(OC)c(OC)c2)nc2ccccc21`, -20% (inactive); to `Cc1ccc(C(=O)NC2CCN(C(=O)N3CCOCC3)CC2)cc1`, -6.4% (inactive). For the molecule `Cn1c(=O)cc(SCC(=O)N2CCN(C(=O)c3ccco3)CC2)c2ccccc21`, the inhibition was -14% (inactive).

In the case of `O=C(NCCCn1ccnc1)Nc1ccc(Cl)cc1Cl`, the inhibition was 97.7% (active).

With `OCCNc1nc2ccccc2n1-c1ncnc2sc3c(c12)CCC3`, the inhibition was 16.9% (inactive). For `CCOc1cc(N2CCOCC2)c(OCC)cc1NC(=O)COc1cccc2cccnc12`, the inhibition was 0% (inactive). Consider `CCOC(=O)c1ccc(NC(=O)CSc2nnc(COc3ccccc3OC)n2C)cc1`, for which the inhibition was 11.7% (inactive). Turning to `Cc1ccc(Nc2nc(CSc3nnnn3-c3ccccc3)cc(=O)[nH]2)cc1`, the inhibition is 42.5% (inactive).

On to `Cc1ccc(S(=O)(=O)Cn2nnnc2CN2CCN(Cc3ccc4c(c3)OCO4)CC2)cc1`, for which the inhibition is 29.7% (inactive). Regarding `O=C(O)CCC(=O)Nc1ccc(N2CCOCC2)cc1`, the inhibition was 3.7% (inactive). For `O=C(CN1C(=O)COc2ccccc21)NCCN1CCc2ccccc2C1`, the inhibition is 25% (inactive). On to `Fc1ccccc1OCCSc1nc2ccccc2o1`, for which the inhibition was 21.5% (inactive). To `CCOC(=O)c1[nH]c2ccc(OC)cc2c1NC(=O)CCN1CCN(Cc2ccccc2)CC1` belongs 11.4% (inactive).

Consider `N#Cc1nc(-c2ccc(OCc3ccccc3)cc2)oc1NCCCN1CCOCC1`, for which the inhibition is 41% (inactive). As to `COc1ccc2oc(C)c(NC(C)=O)c2c1`, the inhibition was -8.9% (inactive). With `CC1(C)CCCC2=C1CC1C(=O)N(c3ccccc3)C(=O)C1C2` (centres undefined), the inhibition is 90.7% (active). Regarding `O=C1C(=O)N(c2ccccc2)c2ccccc21`, the inhibition was 4.1% (inactive). With `CCNC(=O)N1CCNC(=O)C1CC(=O)Nc1ccc(C(=O)OCC)cc1` (centres undefined), the inhibition was 1.1% (inactive). As for `CC(C)n1c(SCC(=O)Nc2ccccc2N2CCCCC2)nc2c1c(=O)n(C)c(=O)n2C`, the inhibition was 87.2% (active). Take `O=c1c2c(nc3n1CCCCC3)sc1c(O)cccc12`: the inhibition was 70.6% (active). Turning to `FC(F)(F)c1cc(-c2ccco2)nc(NCc2ccc(Cl)cc2)n1`, the inhibition was 97.5% (active). Consider `CCCCCOC(=O)NCCOC(=O)Nc1ccc(C(=O)OCC)cc1`, for which the inhibition was 48% (inactive). For `O=C(COC(=O)c1ccc(Oc2ccccc2)cc1)Nc1nnc(-c2ccccc2)o1`, the inhibition is 89.1% (active). Take `O=C(O)c1ccccc1-c1ccccc1C(=O)Nc1cccc2ccccc12`: the inhibition is 36% (inactive). With `O=C(CSc1nnc(Cc2ccccc2)n1-c1ccccc1)N1CCOCC1`, the inhibition was 3.8% (inactive).

Regarding `CCC(C)Sc1nc2c(c(=O)[nH]c(=O)n2C)n1CC(O)COc1cccc2ccccc12` (centres undefined), the inhibition was 24% (inactive). To `C=C(Br)CN1CCN(CC(=C)Br)CC1` belongs -1.7% (inactive); to `COc1cc(OC)c(/C=N/NC(=O)c2ccc([N+](=O)[O-])cc2)cc1Br`, 1.8% (inactive). Regarding `CC(C)C(=O)N1c2ccccc2NC2=C(C(=O)CCC2)C1c1ccc(N(C)C)cc1` (centres undefined), the inhibition is 16.8% (inactive). Consider `CCOC(=O)Cn1c(=O)oc2cc(S(=O)(=O)N(C)Cc3ccco3)ccc21`, for which the inhibition was 28.8% (inactive). Take `Cc1ccc(OCC(=O)N/N=C/c2ccncc2)cc1`: the inhibition was 86.7% (active). As to `CCOC(=O)N1CCN(C(=O)C2CC(c3ccc(F)cc3)=NO2)CC1` (centres undefined), the inhibition was 8.8% (inactive). With `CC(=O)OC(C(=O)NCCc1ccccc1)c1cccnc1` (centres undefined), the inhibition was -7.6% (inactive). As to `CCCCN(CCCC)C(=O)CCS(=O)(=O)c1ccc2c(c1)n(C)c(=O)c(=O)n2C`, the inhibition is 14.4% (inactive).

Turning to `O=C(CSc1nnc(-c2cccs2)n1Cc1ccccc1)N1CCc2ccccc2C1`, the inhibition was 48% (inactive). Consider `O=C(OCC(=O)N1CCN(C(=O)c2ccco2)CC1)c1ccccc1Cc1ccccc1`, for which the inhibition was 31.9% (inactive). As to `Cc1cnc(NC(=O)CSc2nnc(C)s2)s1`, the inhibition is 8.4% (inactive). As for `CCNC(=O)c1c(O)c2cccc3c2n(c1=O)CC3`, the inhibition was 10.3% (inactive). On to `Cc1ccccc1Nc1nc(N)nc(CN2CCN(c3ccccn3)CC2)n1`, for which the inhibition is 23.8% (inactive). For `CCOc1ccc(-c2nnc(-c3ccco3)o2)cc1`, the inhibition is 31.6% (inactive). Take `Cc1ccc(-c2c3c(=O)n(C)c(=O)n(C)c3cn2-c2ccccc2O)cc1`: the inhibition was 43.7% (inactive).

With `Cc1cccc(NC(=O)/C(=C\c2ccco2)NC(=O)c2ccccc2)c1`, the inhibition was 32.5% (inactive). As to `O=C(CCN1C(=O)c2ccccc2C1=O)NCCN1CCOCC1`, the inhibition was -18.8% (inactive). To `CC(=O)N1CCc2cc(S(=O)(=O)Nc3ccccc3N3CCN(C)CC3)ccc21` belongs 2% (inactive); to `COc1ccccc1Nc1ncnc2c1oc1ccccc12`, 19.7% (inactive); to `O=C(CSCc1ccc([N+](=O)[O-])cc1)Nc1cccc(C(=O)Nc2ccccc2C(=O)O)c1`, 93.9% (active). For `CC1=CC(C)(C)N(C(=O)CSc2nnc(-c3ccccc3)o2)c2ccc(C)cc21`, the inhibition was 11.9% (inactive).

As for `CC(C)C[C@H](NC(=O)NCCc1ccc(Cl)cc1)C(=O)O`, the inhibition is 59.9% (active). With `Cc1nc2cc(NC(=O)CSc3nc4c(C)cccc4cc3C#N)ccc2s1`, the inhibition was 25.5% (inactive). The result for `Cc1cc(Nc2ccccc2)n(CCC#N)n1` reads -12.2% (inactive); that for `O=C(NCCN1CCOCC1)c1c(F)c(F)c(F)c(F)c1F`, -21.8% (inactive); that for `CCOc1ccccc1N(CC(=O)NC1CCCCC1)C(=O)CCCC(=O)Nc1ccccn1`, 79.8% (active). `CCN1CCCC1CNC(=O)Cn1cnc2ccc(S(=O)(=O)N3CCC(C)CC3)cc2c1=O` (centres undefined): the inhibition is 7.3% (inactive).

For `Cc1nc2ccccc2c2oc(C(=O)NCCCN3CCC(C)CC3)cc12`, the inhibition is 7.6% (inactive). For the molecule `Cc1cc(=O)cc(C)[nH]1`, the inhibition is -13.9% (inactive). For the molecule `Clc1ccc(-c2cc(COc3ccccc3)no2)cc1Cl`, the inhibition was -0.8% (inactive). On to `O=C(CC(O)(C(F)(F)F)C(F)(F)F)Nc1ccc(Cl)c(Cl)c1`, for which the inhibition was 65% (active). In the case of `CCn1c(SC)nc(O)c(C(c2ccc(OC)c(O)c2)c2c(O)nc(SC)n(CC)c2=O)c1=O`, the inhibition is 23.3% (inactive). To `COc1ccc(C2C(C(C)=O)=C(O)C(=O)N2c2nccs2)cc1` (centres undefined) belongs 5% (inactive); to `COC(=O)c1c(CCl)noc1C(=O)NC(C)C`, -0.5% (inactive).
